Source: PubChem BioAssay
An excerpt weighted towards active compounds, which were near 10% of everything screened.
3T3 cytotox: kills NIH 3T3 cells. NIH 3T3 viability, CellTiter-Glo ATP luminescence, 48-72 h. Potency, µM (titrated, usually from 96.7 µM), for the others: top-dose activity change, negative = cytotoxicity, hits mostly inhibitors. 94,000 compounds, 4.3% hits. AID 1345082; also: % is scaled to controls: 0 for no effect and ±100 for the full control effect; nearly all actives have a fitted effect of over 55% in size
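Viability of NIH 3T3 cells after 48 or 72 hr compound treatment at 37 °C was assessed by CellTiter-Glo, with luminescence imaged following a 10 min room-temperature step.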
HEK293 tox: cytotoxic compounds in HEK 293 cells; HEK 293 viability, ATP luminescence (CellTiter-Glo), 48-72 h; Potency, µM (doses to about 115 µM), for inactives: at the highest dose activity change, negative = cytotoxicity, most hits filed as inhibitors; 94,000 compounds, 6.6% hits; AID 1345083; also: % is scaled to controls: 0 for no effect and ±100 for the full control effect; nearly all actives have a fitted effect of over 60% in size
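Cytotoxicity was scored by loss of ATP-coupled luminescence (CellTiter-Glo) in HEK 293 cells. Compound treatment ran 48 or 72 hr at 37 degree Celsius, 5% CO2, 95% humidity.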
GPT2 inh: GPT2 alanine aminotransferase inhibition. Recombinant GPT2, coupled pyruvate oxidase/HRP Amplex Red fluorescence. Potency, µM (doses to about 57.7 µM), without a hit: at the top dose activity change, negative = inhibition, usual class: inhibitors. 100,000 compounds, 0.25% hits; also: % is scaled to controls: 0 for no effect and ±100 for the full control effect; nearly all actives have a fitted effect of over 60% in size
Target sequence (Q8TD30 whole entry, looked up): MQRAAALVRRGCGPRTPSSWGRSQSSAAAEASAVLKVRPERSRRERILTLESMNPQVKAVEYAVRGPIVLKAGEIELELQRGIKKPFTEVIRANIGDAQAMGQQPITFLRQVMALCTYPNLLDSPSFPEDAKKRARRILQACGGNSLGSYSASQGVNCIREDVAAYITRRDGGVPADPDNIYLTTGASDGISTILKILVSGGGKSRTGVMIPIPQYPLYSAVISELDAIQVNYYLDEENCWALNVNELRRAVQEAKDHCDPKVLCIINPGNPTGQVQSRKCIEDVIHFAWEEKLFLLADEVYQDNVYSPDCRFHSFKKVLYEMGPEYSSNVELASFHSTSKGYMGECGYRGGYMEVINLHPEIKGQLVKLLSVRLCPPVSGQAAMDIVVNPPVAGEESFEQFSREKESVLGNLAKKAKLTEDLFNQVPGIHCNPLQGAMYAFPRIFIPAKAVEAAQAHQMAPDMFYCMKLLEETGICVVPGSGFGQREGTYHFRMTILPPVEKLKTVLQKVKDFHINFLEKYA
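Recombinant GPT2 (10ng/uL) with 250uM a-KG and 2mM L-alanine, 30 min at room temperature, in HEPES pH 7.5 buffer. Pyruvate detected by pyruvate oxidase/HRP/Amplex Red fluorescence after 30 min in the dark; AOA (50uM) as positive control.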
FLuc inh-1: inhibitors of firefly (Photinus pyralis) luciferase; purified P. pyralis luciferase, luminescence, biochemical; Potency, µM (highest dose often 115 µM), usual class: inhibitors; 76,000 compounds, 2.5% hits; AID 1347043; also: % is scaled to controls: 0 for no effect and ±100 for the full control effect; nearly all actives have a fitted effect of over 65% in size
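Inhibitors were tested against purified firefly luciferase in a biochemical, low-substrate format (both substrates at 10uM) and luminescence measured with a CCD imager.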
hNpr1 antagonist: antagonists of human natriuretic peptide receptor Npr1. P16066. 76,000 compounds, 1.6% hits. AID 1347048. HEK293 hNpr1 GloSensor cGMP, ANP-stimulated luminescence. Potency, µM (top dose mostly 46.3 µM), inactives show at the top dose activity change, negative = inhibition, usual class: inhibitors; calls by dose curve; also: % is scaled to controls: 0 for no effect and ±100 for the full control effect; nearly all actives have a fitted effect of over 60% in size
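HEK293 cells stably expressing human Npr1 and cGMP GloSensor pGS-40F, loaded 2 h with 2% GloSensor reagent, given compound 30 min at room temperature. Luminescence read before and 20 min after 0.1 nM hNppA.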
FLuc SDR no ATP: stabilizes firefly luciferase without ATP | AID 1963318 | Potency, µM (series often up to 32.7 µM), without a hit: top-dose activation (signal gain), actives largely listed as activators | shares compounds with FLuc inh-1 | Purified FLuc-C-HiBiT, Nano-Glo HiBiT luminescence, no ATP | 1,300 compounds, 7.8% hits; also: nearly all actives have a fitted effect of over 55% in size
FLuc SDR ATP: stabilizes firefly luciferase with ATP present; shares compounds with FLuc inh-1; purified FLuc-C-HiBiT + ATP, HiBiT complementation luminescence; Potency, µM (series often up to 32.7 µM), inactives show top-dose activation (gain of signal), most hits filed as activators; 1,300 compounds, 8.7% hits; AID 1963319;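 also: signal reports ligand binding via conformational change of the enzyme rather than luciferase catalysis; % of control where 0% means no effect; nearly all actives have a fitted effect of over 55% in size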
FLuc inh-2: firefly luciferase enzyme inhibition; shares compounds with FLuc inh-1; purified FLuc-C-HiBiT enzyme, luciferin luminescence; Potency, µM (highest dose often 32.7 µM), for inactives: at the highest dose activity change, negative = inhibition, usual class: inhibitors; 1,300 compounds, 42% hits; also: % is scaled to controls: 0 for no effect and ±100 for the full control effect; nearly all actives have a fitted effect of over 70% in size
An asterisk follows results filed as active; i = inactive; ? = inconclusive; . = not tested or not shown; [ ] = another dose, or the depositor's remark. Unless noted, calls follow the shape of the dose curve; as a rule, active = well fitted curve in the direction sought with a large enough effect; inconclusive = small, poorly fitted or top-dose-only effect, or another doubt; inactive = no such curve, though single readings can be large; an effect the other way counts as inactive or inconclusive. Potency is read from the fitted curve at half-maximal effect.

SMILES	3T3 cytotox	HEK293 tox	GPT2 inh	FLuc inh-1	hNpr1 antagonist	FLuc SDR no ATP	FLuc SDR ATP	FLuc inh-2
CSCCNC(=O)c1cc(-c2cccc(C(F)(F)F)c2)c2cccn2n1	?	?	-22%	.	.	.	.	.
Fc1ccc(Cc2cn3cc(-c4ccc(F)cc4)nc3s2)cc1	.	.	.	.	.	?	?	0.88µM*
COc1cc(OC)cc(C(=O)Nc2ccc(-c3nc4ccccc4s3)c(C)c2)c1	.	.	.	.	.	13%	10%	1%
O=C(Nc1ccccc1)c1nc2c(o1)CCN(Cc1ccc(O)cc1)CC2	-30%[138 µM]	?	1%[88.5 µM]	0.56µM*	25µM*	?	?	5.1µM*
O[C@H]1[C@H](NCc2ccc(OC(F)(F)F)cc2)[C@H]2CO[C@H](O2)[C@@H]1N1CCOCC1	i	-3%[172 µM]	?	i	0%[70.6 µM]	.	.	.
Cc1ccccc1CN1CC[C@H](c2nc3ccccc3s2)C1	?	71µM*	-6%[88.5 µM]	7.9µM*	-26%[70.6 µM]	12%[49.3 µM]	10%[49.3 µM]	?
COc1cc(Cl)c(C)cc1NC(=O)Cn1cccc1-c1nc(-c2ccc3c(c2)OCO3)no1	-16%	-20%	i	i	2%	.	.	.
O=C(NCc1ccccc1F)C1CCN(C(=O)c2ncn3c2COC(c2ccccc2)C3)CC1 (centres undefined)	-1%	5%	i	10µM*	0%	15%	?	3.5µM*
Cc1cc(C)cc(C(=O)NCCn2ccn3nc(-c4ccc(C)cc4C)cc3c2=O)c1	?	?	i	2.8µM*	-22%	22%	14%	7µM*
COc1ccc(-n2nc3n(c2=O)CCN(Cc2ccc(C(F)(F)F)cc2)C3)cc1	?	?	-9%	.	.	.	.	.
O=[S+]([O-])(NC1CCCN(Cc2ccc(-c3cncnc3)cc2)C1)c1ccccc1 (centres undefined)	-19%	?	-9%	.	.	.	.	.
COC1CCN(c2cc(-c3ccccc3)nc3c(C)noc23)CC1	?	?	2%[88.5 µM]	i	2%[70.6 µM]	.	.	.
O=C(Nc1ccc2c(c1)OCCO2)N1CCCC(c2nc(C3CCOCC3)no2)C1 (centres undefined)	-7%	-5%	3%	13µM*	1%	23%	21%	?
O=C(NCc1ccccc1Cl)C1CCN(C(=O)c2ncn3c2COC(c2ccccc2)C3)CC1 (centres undefined)	1%	13%	?	14µM*	-14%	12%	?	?
COc1ccc(NC(=O)[C@@H]2C[C@@H](c3cccc(C(F)(F)F)c3)N(CC3CCOCC3)C2)cc1	?	?	-7%	i	2%	.	.	.
COc1ccc(-c2cnc3n2CC(C(=O)NCCNC(C)=O)CC3)cc1 (centres undefined)	i	i	1%	i	1%	.	.	.
CN(Cc1cccnc1)c1ccc(-c2nc(COc3ccccc3)no2)cn1	?	25µM*	-7%	7.9µM*	10µM*	18%	18%	?
O=C(NCc1ccncc1)[C@@H]1C[C@@H](c2ccc(F)cc2)N(Cc2ccccc2)C1	-16%[138 µM]	?	-11%[88.5 µM]	i	2%[70.6 µM]	.	.	.
C=C1CC23CC1(O)CCC2C1=CC2OC(=O)C(C)(C2O)C1C3C(=O)O (centres undefined)	.	.	1%[27.3 µM]	.	.	.	.	.
O=C(Nc1cccc(-c2ccc(N3CCCC3)nn2)c1)c1c(F)cccc1F	?	40µM*	i	7.1µM*	-18%	?	?	8.8µM*
C/C(=C\CCC(C)C1CC(O)C2(C)C3CCC4C(C)(C)C(OC5OCC(O)C(O)C5O)CCC45CC35CC(O)C12C)C(=O)O (centres undefined)	.	.	i	.	.	.	.	.
O=C(N[C@H]1CO[C@H]2[C@@H]1OC[C@@H]2Nc1nccc(-c2ccco2)n1)c1ccco1	-23%[138 µM]	?	-13%[88.5 µM]	i	-8%[70.6 µM]	.	.	.
N#Cc1cccc(OCc2nnc(C(=O)N3CCC[C@@H]3c3nc4ccccc4[nH]3)n2-c2ccccc2)c1	?	-13%	-7%	i	-17%	.	.	.
COc1cccc(C(=O)N2CCC3(CC2)NC(=O)N(c2cccc(F)c2)N3)c1	?	?	?	i	7%	.	.	.
O=C(c1cc(-c2ccc(F)cc2)nc2ccccc12)N1CCC(c2nc(C3CCOCC3)no2)C1 (centres undefined)	?	?	-2%	10µM*	-8%	?	17%	?
SMILES	3T3 cytotox	HEK293 tox	GPT2 inh	FLuc inh-1	hNpr1 antagonist	FLuc SDR no ATP	FLuc SDR ATP	FLuc inh-2
O=C1C(N2CCN(S(=O)(=O)c3ccc(F)c(F)c3)CC2)CCN1Cc1cccnc1 (centres undefined)	-29%	?	i	i	?	.	.	.
Cc1ccc(-c2cc3c(=O)n(CCNC(=O)c4cccc(Cl)c4)ccn3n2)c(C)c1	?	?	2%	1.6µM*	?	28%	?	3.9µM*
O=C(O)[C@H]1NCCC[C@H]1C(=O)O	.	.	i	.	.	.	.	.
O=C(NCc1ccc2c(c1)OCO2)C1CCN(c2cc(C(F)(F)F)ncn2)CC1	?	?	i	10µM*	?	16%	17%	?
O=C(C1CCCCC1)N1CC2CC(C1)[C@H]1CCCC(=O)N1C2 (some centres undefined)	i	-4%	i	i	6%	.	.	.
O=C(Nc1cccc(-c2ccc(N3CCOCC3)nn2)c1)Nc1ccccc1F	?	18µM*	i	1.6µM*	?	?	?	2.8µM*
COCc1nc(-c2ccc(OC3CN(C(=O)Cc4ccccc4)C3)cc2)no1	?	?	-2%	i	-24%	.	.	.
Nc1cccc(-c2ccc(N3CCCCC3)nn2)c1	35µM*	35µM*	-5%	0.4µM*	4µM*	1.6µM*	1.2µM*	0.56µM*
O=C(Nc1ccc([C@H]2OCC(=O)N(Cc3ccncc3)[C@@H]2CO)cc1)c1ccc(C(F)(F)F)cc1	?	20µM*	-42%	13µM*	?	19%	14%	?
COc1ccc(-c2nc3ccccc3s2)cc1NC(=O)COc1ccc(C)cc1	.	.	.	.	.	9%	6%	-11%
